For this assay, the target named is AMP-activated protein kinase, AMPK (Homo sapiens) (UniProt P54646+O43741+P54619+Q9UGJ0+Q9Y478+Q13131+Q9UGI9). As to the kind of experiment: AMP-dependent Kinase enzyme assay. An in vitro enzyme assay that detects ADP turnover that is directly proportional to AMPK activity. This uses naive AMPK that is activated during the assay with MK-8722. Type of assay: functional. Set-up: scale not given: direction of the effect not stated beside the values. The note with it: 30 µM.
Take `COc1ccsc1C(=O)NC1CCN(c2cccc(F)c2)CC1`: the Percent Effect is -1.16%.
In the case of `N#Cc1c(N)nc2c(c1-c1c[nH]nc1C1CCCCC1)COCC2` it was 42.5%; in that of `CN1C(=O)[C@H]2CC[C@@H]1CN(C(=O)Nc1cccc3ccccc13)C2`, -18.9%; in that of `NC(=O)c1csc(N2C[C@@H](CN3CCC(O)CC3)[C@@H](CO)C2)n1`, -1.72%.
For the compound `CCC(C)Oc1ccc(CNCCc2c[nH]cn2)cc1Cl` (stereo not given), the Percent Effect was -17.6%.
Then `CCc1ccc(C(=O)NC2CCCN(c3ccn(C)n3)C2=O)o1` (stereo not given), with -0.669%.
Then `FC(F)(F)c1cccc(OC2CCN(Cc3ccccn3)CC2)c1`, with 2.09%.
In the case of `O=C(CCn1cncn1)NCCOc1cccc(Cl)c1` it was -7.83%; in that of `CC(C)Cc1cc(CNC(=O)c2cccc3c2NCCC3)no1`, 1.24%; in that of `COC(=O)C(NC(=O)c1cc(F)cc(F)c1)c1cccnc1` (stereo not given), 2.18%.
As to `Cc1ccnc2c1NC(=O)CN2C(=O)CCc1ccccc1`, the Percent Effect was -1.93%.
In the case of `O=C(NCC(O)c1cccc(F)c1)C1CCN(C2CCCCC2)CC1` (stereo not given), the Percent Effect is -10%.
In the case of `N#Cc1cccc(N2CCC(CO)(CCOc3ccccc3)CC2)n1` it was 3.85%.
Then `Nc1ccnc(N2CCC(c3nccn3CC3CC3)CC2)n1`, with -3.62%; and `COC(=O)C1CN(Cc2cc(F)ccc2Br)CCO1` (stereo not given), with -6.48%.
Then `Cc1cc(CNCC2(O)CCOCC2)ccc1Br`, with -7.22%; and `CSc1nsc(NC(=O)N(C)Cc2ccc3c(c2)OCO3)n1`, with 0.417%; and `CCC(C)NC(=O)Nc1cccc(OC)c1` (stereo not given), with -9.8%.
`C[C@@H]1CN(Cc2nc(C(N)=O)no2)CC[C@@]1(O)C1CC1`: the Percent Effect turned out to be 0.276%.
Then `CC(Cc1cccc(F)c1)C(=O)NS(=O)(=O)c1ccc2c(c1)OCCO2` (stereo not given), with 3.32%; and `CCc1ccccc1OCCN(C)C(=O)CN1CCCC1`, with -130%; and `COCCN(CCOC)C(=O)c1cnn(C)c1-n1c(C)ccc1C`, with -1.28%.
Consider `CCOCCC(=O)NCC1CCCO1` (stereo not given), for which the Percent Effect is 0.034%.
Then `Cn1cc(NC(=O)N2CCCC2c2cccnc2)ccc1=O` (stereo not given), with 42.2%.
With `CCNC(=O)[C@@H]1C[C@H](N)CN1C(=O)c1c[nH]c2ccccc12`, the Percent Effect worked out at 6.06%.
Regarding `CCN(CC)S(=O)(=O)NCC1Cc2ccccc2O1` (stereo not given), the Percent Effect is -0.544%.
In the case of `O=C(CCn1cnnn1)N1CCCC(CO)(CCCc2ccccc2)C1` (stereo not given) it was 0.115%; in that of `COCCN(CCOC)c1nc2c(s1)c(C)nn2C`, 0.796%.
In the case of `O=C(NCc1nnc2n1CCCC2)c1ccc(C2CCCO2)s1` (stereo not given) it was -8.64%; in that of `CCN(C(=O)CS(=O)(=O)c1cc(OC)c(OC)cc1C)C1CC1`, 19.2%; in that of `COc1c(C)cnc(CN2CCn3c(C)nnc3C2)c1C`, 8.91%.
Then `OC(CNCCc1nnc2ccccn12)c1ccc2c(c1)OCO2` (stereo not given), with 17.2%.
Consider `CCC(=O)Nc1cccc(OCC(=O)N2CC=CC2C(C)C)c1` (stereo not given), for which the Percent Effect was -4.81%.
Take `CC(c1nc(C2CC2)no1)N1CCc2c(ncn2C)C1` (stereo not given): the Percent Effect worked out at 12%.
In the case of `Cn1ccc(NC(=O)CN2CCN(C3CCCC3)C(=O)C2)n1` it was 4.97%.
In the case of `N#Cc1cc(S(N)(=O)=O)ccc1N1CCN(c2ccccc2)CC1` it was 10.8%; in that of `Cc1ccc(CNS(=O)(=O)CCCC#N)cc1F`, 7.39%.
Then `CCC[C@H]1CN(S(=O)(=O)N(C)Cc2ccccc2)C[C@@H]1N`, with -0.364%; and `CC(c1ccc(F)cc1F)N1CCN(CCN2CCCC2=O)CC1` (stereo not given), with -18%.
Consider `CC(CN1CCOC1=O)NC(=O)c1cccc(Cl)c1Cl` (stereo not given), for which the Percent Effect is 10%.

Values taken from ChEMBL document CHEMBL3988442, “University of Dundee, Small-Polar-MMV Screening Library” (2021).
